This passage reports cytotoxicity call results from the antibiotic and cytotoxicity screens of Wong et al. (2023).

Hit rate of the full screen: of about 39,000 compounds, about 3,300 (8.5%) were called active. This is one part of a sample in which actives are shown more often than they occur.

The experiment concerns HepG2. The experiment is described as follows: cytotoxicity call (relative viability < 0.9). The settings on record: 10 µM.
On to `N#CC(=Cc1ccc(O)c(O)c1)C(N)=O`, for which the cytotoxicity call is “inactive”.
For `Cc1csc(-c2nnc(Nc3ccc(Oc4ncccc4-c4ccnc(N)n4)cc3)c3ccccc23)c1`, the cytotoxicity call is “active”.
In the case of `CC(C)(O)[C@H]1CC[C@@](C)([C@H]2[C@@H](O)C[C@@]3(C)[C@@H]4C[C@H](O[C@@H]5O[C@H](CO)[C@@H](O)[C@H](O)[C@H]5O)[C@H]5C(C)(C)[C@@H](O[C@@H]6OC[C@@H](O)[C@H](O)[C@H]6O)CC[C@@]56C[C@@]46CC[C@]23C)O1`, the cytotoxicity call is “inactive”.
The value for `C[C@@H]1CN([C@H](C)CO)C(=O)Cc2cc(NC(=O)Cc3cn(C)c4ccccc34)ccc2O[C@@H]1CN(C)C(=O)Nc1cccc2ccccc12` was “inactive”; that for `COc1ccc(C(=O)CC(=O)c2ccc(C(C)(C)C)cc2)cc1` was “inactive”.
For the compound `CC(C)NC(=O)Nc1ccc2c(c1)CC(=O)N([C@@H](C)CO)C[C@@H](C)[C@@H](CN(C)S(=O)(=O)c1ccccc1)O2`, the cytotoxicity call was “inactive”.
As for `C[C@H]1CN([C@@H](C)CO)C(=O)c2cc(C#CC3(O)CCCC3)cnc2O[C@@H]1CN(C)C(=O)Cc1ccccc1`, the cytotoxicity call was “inactive”.
The same measure for `C[C@H](NC(=O)[C@@H]1CCCC[C@H]1C(=O)O)c1ccccc1.C[C@H](NC(=O)[C@H]1CCCC[C@H]1C(=O)O)c1ccccc1`: “inactive”.
For `Clc1ccc(CCC(Cn2ccnc2)Sc2c(Cl)cccc2Cl)cc1` (stereo not given), the cytotoxicity call was “inactive”.
For the compound `Cc1ccc(S(=O)(=O)N(C)C[C@H]2OCCCC[C@H](C)Oc3ccc(NS(=O)(=O)c4ccc(F)cc4)cc3C(=O)N([C@H](C)CO)C[C@H]2C)cc1`, the cytotoxicity call is “inactive”.
Turning to `C[C@H](CO)N1C[C@H](C)[C@@H](CN(C)C(=O)Nc2ccc3c(c2)OCO3)Oc2c(NC(=O)C3CCOCC3)cccc2C1=O`, the cytotoxicity call was “inactive”.
The same measure for `C/C(=C\C(=O)OCCCCCCCCC(=O)O)C[C@@H]1OC[C@H](C[C@@H]2O[C@H]2[C@@H](C)[C@H](C)O)[C@@H](O)[C@H]1O`: “inactive”; for `COc1cc(/C=C/C(=O)NCCCNC(=O)/C=C/c2cc(OC)c(OC)c(OC)c2)cc(OC)c1OC`: “inactive”; for `COc1ccccc1C#Cc1cnc2c(c1)C(=O)N([C@@H](C)CO)C[C@H](C)[C@@H](CN(C)C(=O)CN(C)C)O2`: “inactive”.
In the case of `C[C@@H]1CN([C@H](C)CO)S(=O)(=O)c2ccc(C#CC3(O)CCCC3)cc2O[C@@H]1CN(C)C(=O)c1cccnc1`, the cytotoxicity call is “inactive”.
The value for `C[C@@H]1CN([C@H](C)CO)C(=O)c2cccc(NC(=O)Nc3ccc(C(F)(F)F)cc3)c2O[C@H]1CN(C)Cc1ccc(C(=O)Nc2ccccc2N)cc1` was “inactive”; that for `C[C@H]1CCCCO[C@H](CN(C)CC2CCCCC2)[C@@H](C)CN([C@@H](C)CO)C(=O)c2cc(NC(=O)Nc3ccc4c(c3)OCO4)ccc2O1` was “active”.
For the compound `C[C@H](CO)N1C[C@H](C)[C@@H](CN(C)C(=O)NC2CCCCC2)OCCCC[C@H](C)Oc2ccc(NC(=O)c3ccccc3)cc2C1=O`, the cytotoxicity call was “active”.
The same measure for `COc1ccc(-c2cc(=O)c3ccccc3o2)cc1`: “inactive”.
Turning to `CN(C)CCOC(c1ccccc1)c1ccccc1.Cl`, the cytotoxicity call is “inactive”.
For the compound `C[C@H]1CN([C@@H](C)CO)C(=O)Cc2cc(NC(=O)Cc3ccccc3)ccc2O[C@H]1CN(C)S(=O)(=O)c1cccs1`, the cytotoxicity call is “inactive”.
As for `C[C@@H]1CN([C@H](C)CO)C(=O)c2cc(NC(=O)C3CCCCC3)ccc2O[C@H]1CN(C)Cc1ccc(C(F)(F)F)cc1`, the cytotoxicity call was “inactive”.
For the compound `CCOC(=O)N(C)C[C@H]1OCc2cn(nn2)CCCC(=O)N([C@H](C)CO)C[C@@H]1C`, the cytotoxicity call is “inactive”.
Turning to `C[C@@H]1CN([C@H](C)CO)C(=O)c2cc(NC(=O)Nc3ccc4c(c3)OCO4)ccc2O[C@@H](C)CCCCO[C@H]1CN(C)S(=O)(=O)c1ccc(Cl)cc1`, the cytotoxicity call was “active”.
The same measure for `CC[C@H]1OC(=O)C[C@@H](O)[C@H](C)[C@@H](O[C@@H]2O[C@H](C)[C@@H](O)[C@H](N(C)C)[C@H]2O)[C@@H](CCN2C[C@H](C)C[C@H](C)C2)C[C@@H](C)C(=O)/C=C/C(C)=C/[C@@H]1CO[C@@H]1O[C@H](C)[C@@H](O)[C@@H](OC)[C@H]1OC`: “inactive”.
Regarding `CCO[C@H]1OC(C(=O)N2CCN(Cc3ccccc3)CC2)=C[C@@H](c2cn(C(C)=O)c3ccccc23)[C@@H]1CCCOC(=O)NCCCCCC(=O)NO`, the cytotoxicity call was “inactive”.
Take `Cc1noc(C)c1S(=O)(=O)N(C)C[C@@H]1OCCCC[C@@H](C)Oc2ccc(NC(=O)Nc3ccccc3)cc2C(=O)N([C@@H](C)CO)C[C@@H]1C`: the cytotoxicity call is “inactive”.
Take `COc1cccc(S(=O)(=O)N2C[C@H](O)COC[C@H]3O[C@@H](CC(=O)NCCCN4CCOCC4)CC[C@@H]32)c1`: the cytotoxicity call is “inactive”.
With `COc1ccc(S(=O)(=O)N[C@H]2CC[C@H](CC(=O)N3CCN(c4ccccc4)CC3)O[C@@H]2CO)cc1`, the cytotoxicity call is “inactive”.
Take `C[C@@H]1CN([C@H](C)CO)C(=O)c2cc(C#Cc3ccccc3)cnc2O[C@H]1CN(C)S(=O)(=O)c1ccccc1F`: the cytotoxicity call was “inactive”.
For the compound `COCC#Cc1ccc2c(c1)O[C@@H](CN(C)C(=O)Nc1ccc(OC)cc1)[C@H](C)CN([C@@H](C)CO)S2(=O)=O`, the cytotoxicity call was “inactive”.
As to `c1ccc(-c2nc(-c3cccs3)[nH]c2-c2ccccc2)cc1`, the cytotoxicity call was “inactive”.
In the case of `C[C@H](CO)N1C[C@H](C)[C@H](CN(C)C(=O)Nc2ccccc2)Oc2ccc(NS(C)(=O)=O)cc2CC1=O`, the cytotoxicity call is “inactive”.
Take `CCCN(CCC)c1cc(N2CCCC2)c2ccccc2c1`: the cytotoxicity call is “active”.
The value for `CCCCOc1cc(C(=O)NCCN(CC)CC)c2ccccc2n1.Cl` was “inactive”; that for `COc1ccc(CN(C)C[C@@H]2OCCCC[C@H](C)Oc3ccc(NS(=O)(=O)c4ccc(Cl)cc4)cc3C(=O)N([C@@H](C)CO)C[C@H]2C)cc1` was “active”.
The same measure for `C[N+](C)(C)CCCCNC(=O)[C@H]1C[C@H]2C(=O)N[C@@H](CCCC[N+](C)(C)C)C(=O)N2[C@H]1c1ccc(O)cc1`: “inactive”; for `O=C(N[C@@H]1CC(=O)N(C2CC2)C1)C1CCC1`: “inactive”; for `COCC(=O)Nc1ccc2c(c1)C(=O)N(C)C[C@H](OC)[C@@H](C)CN(C(=O)c1ccccc1F)[C@H](C)CO2`: “inactive”.
As for `CC(C)OC(=O)OCOP(=O)(CO[C@H](C)Cn1cnc2c(N)ncnc21)OCOC(=O)OC(C)C`, the cytotoxicity call is “inactive”.
Regarding `C[C@@H]1CCCCO[C@@H](CN(C)S(=O)(=O)c2ccc(Cl)cc2)[C@H](C)CN([C@@H](C)CO)C(=O)c2cc(NC(=O)CCC(F)(F)F)ccc2O1`, the cytotoxicity call is “active”.
`Nc1ccc(/C=C/C(=O)NCc2cc3cc(-c4ccc(C(=O)N5CCC(F)(F)CC5)cc4)cc(-c4ccc(F)cc4)c3o2)cn1`: the cytotoxicity call was “active”.
For the compound `COc1ccc(S(=O)(=O)N(C)C[C@H]2Oc3ccc(N(C)C)cc3CC(=O)N([C@H](C)CO)C[C@H]2C)cc1`, the cytotoxicity call was “inactive”.
The value for `C[C@H](CO)N1C[C@H](C)[C@@H](CN(C)Cc2ccc(-c3ccccc3)cc2)Oc2ccc(NC(=O)C3CCCCC3)cc2C1=O` was “inactive”; that for `Cc1noc(C)c1NC(=O)N(C)C[C@@H]1Oc2cc(C#CCN(C)C)ccc2S(=O)(=O)N([C@@H](C)CO)C[C@@H]1C` was “inactive”.
